From PubChem BioAssay AID488864 (Broad Institute, 2010)
Entries with a potency or affinity are not part of this list. A number with no mark means an inactive call.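 How the source made its calls: active means ATP signal reduced by compound, with fitted active dose under ten times the top valid tested dose; inactive means the rest, compounds that increase ATP levels included.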

Assay: cellular ATP toxicity in rat beta cells – cell-based, CellTiter-Glo luminescence, INS-1E, dry powder, cytotoxicity control for beta-cell cytokine protection project, dose response (AID 488864)
Conditions: INS-1E rat beta cells, 48 h, no cytokines; series mostly up to 26 µM; activity change, negative = ATP decrease: at the top concentration

SMILES	activity change, negative = ATP decrease
COc1ccc(S(=O)(=O)N(C)C[C@@H]2Oc3c(NC(=O)C4CC4)cccc3C(=O)N([C@@H](C)CO)C[C@H]2C)cc1	1.69% [at 23.5 µM]
COc1ccc(S(=O)(=O)N(C)C[C@@H]2Oc3c(NC(=O)Nc4ccc(C(F)(F)F)cc4)cccc3C(=O)N([C@@H](C)CO)C[C@H]2C)cc1	-1.88%
COc1ccc(S(=O)(=O)N(C)C[C@@H]2Oc3c(NC(=O)c4cc(C)nn4C)cccc3C(=O)N([C@@H](C)CO)C[C@H]2C)cc1	4.75%
C[C@@H]1CN([C@@H](C)CO)C(=O)c2cccc(NC(=O)Nc3cccc4ccccc34)c2O[C@H]1CN(C)S(=O)(=O)c1ccc(F)cc1	3.33%
COc1ccc(S(=O)(=O)N(C)C[C@@H]2Oc3c(NC(=O)Nc4c(C)noc4C)cccc3C(=O)N([C@@H](C)CO)C[C@H]2C)cc1	2.2%
C[C@@H]1CN([C@@H](C)CO)C(=O)c2cccc(NC(=O)Nc3ccc(F)cc3)c2O[C@H]1CN(C)S(=O)(=O)c1ccc(Cl)cc1	8.98%
COc1ccc(S(=O)(=O)N(C)C[C@@H]2Oc3c(NC(=O)Nc4ccc5c(c4)OCO5)cccc3C(=O)N([C@@H](C)CO)C[C@H]2C)cc1	9.54%
C[C@@H]1CN([C@@H](C)CO)C(=O)c2cccc(NC(=O)Nc3cccc4ccccc34)c2O[C@H]1CN(C)S(=O)(=O)c1ccccc1F	6.08%
C[C@@H]1CN([C@H](C)CO)C(=O)c2cccc(NC(=O)Nc3ccc(F)cc3)c2O[C@H]1CN(C)S(=O)(=O)c1ccc(Cl)cc1	11.6%
C[C@@H]1CN([C@@H](C)CO)C(=O)c2cccc(NC(=O)Nc3ccccc3)c2O[C@H]1CN(C)S(=O)(=O)c1ccc(Cl)cc1	3.91%
C[C@H]1CN([C@@H](C)CO)C(=O)c2cccc(NC(=O)NC3CCCCC3)c2O[C@@H]1CN(C)S(C)(=O)=O	-1.82%
Cc1ccc(S(=O)(=O)N(C)C[C@@H]2Oc3c(NC(=O)Nc4cccc5ccccc45)cccc3C(=O)N([C@@H](C)CO)C[C@H]2C)cc1	5.11%
COc1ccc(S(=O)(=O)N(C)C[C@@H]2Oc3c(NC(=O)c4ccncc4)cccc3C(=O)N([C@@H](C)CO)C[C@H]2C)cc1	-4.04%
COc1ccc(S(=O)(=O)N(C)C[C@@H]2Oc3c(NS(=O)(=O)c4cn(C)cn4)cccc3C(=O)N([C@@H](C)CO)C[C@H]2C)cc1	-1.6%
Cc1ccc(S(=O)(=O)N(C)C[C@H]2Oc3c(NC(=O)Nc4cccc5ccccc45)cccc3C(=O)N([C@@H](C)CO)C[C@@H]2C)cc1	3.34% [at 12 µM]
COc1ccc(S(=O)(=O)N(C)C[C@@H]2Oc3c(NC(=O)Nc4cccc5ccccc45)cccc3C(=O)N([C@H](C)CO)C[C@H]2C)cc1	13.1% [at 23.5 µM]
COc1ccc(S(=O)(=O)N(C)C[C@@H]2Oc3c(NC(=O)Nc4cccc5ccccc45)cccc3C(=O)N([C@@H](C)CO)C[C@H]2C)cc1F	12%
COc1ccc(S(=O)(=O)N(C)C[C@@H]2Oc3c(NC(=O)c4ccc(-c5nccs5)cc4)cccc3C(=O)N([C@@H](C)CO)C[C@H]2C)cc1	-1.51%
COc1ccc(S(=O)(=O)N(C)C[C@@H]2Oc3c(NC(=O)Nc4cccc5ccccc45)cccc3C(=O)N([C@@H](C)CO)C[C@H]2C)cc1OC	1.83%
Cc1ccc(S(=O)(=O)N(C)C[C@@H]2Oc3c(NC(=O)Nc4cccc5ccccc45)cccc3C(=O)N([C@H](C)CO)C[C@H]2C)cc1	5.66% [at 23.5 µM]
COc1ccc(S(=O)(=O)N(C)C[C@@H]2Oc3c(NC(=O)C4CCCCC4)cccc3C(=O)N([C@@H](C)CO)C[C@H]2C)cc1	6.29%
COc1ccc(S(=O)(=O)N(C)C[C@@H]2Oc3c(NS(=O)(=O)c4ccc(C)cc4)cccc3C(=O)N([C@@H](C)CO)C[C@H]2C)cc1	7.96% [at 23.5 µM]
COc1ccc(S(=O)(=O)N(C)C[C@@H]2Oc3ccc(NC(=O)Nc4cccc5ccccc45)cc3C(=O)N([C@@H](C)CO)C[C@H]2C)cc1	4.91%
C[C@@H]1CN([C@@H](C)CO)C(=O)c2cccc(NC(=O)Nc3cccc4ccccc34)c2O[C@H]1CN(C)S(=O)(=O)c1ccc2c(c1)oc(=O)n2C	2.94%
C[C@@H]1CN([C@H](C)CO)C(=O)c2cccc(NC(=O)Nc3ccccc3)c2O[C@H]1CN(C)S(=O)(=O)c1ccc(F)cc1	1.43%
N#Cc1ccc2cc(Br)c(C(F)(F)P(=O)(O)O)cc2c1	-3.66%
C[C@@H]1CN([C@@H](C)CO)C(=O)c2cccc(NC(=O)Nc3cccc4ccccc34)c2O[C@H]1CN(C)S(=O)(=O)c1cccc(F)c1	5%
C[C@@H]1CN([C@@H](C)CO)C(=O)c2cccc(NC(=O)Nc3ccc(F)cc3)c2O[C@H]1CN(C)S(=O)(=O)c1ccc(F)cc1	5.77%
